PI5P4Ka inh: inhibitors of human PI5P4K alpha | P48426 | PI5P4Kalpha enzyme, ADP-Glo luminescence, 60 min; hits give low values | max response, % | 1.2% of 330,000 active | AID 652105; active means max response of -50% or lower; inconclusive means between -30% and -50%; inactive means -30% or higher; further: value at the top dose of about 77 µM
Target sequence (P48426 whole entry, looked up): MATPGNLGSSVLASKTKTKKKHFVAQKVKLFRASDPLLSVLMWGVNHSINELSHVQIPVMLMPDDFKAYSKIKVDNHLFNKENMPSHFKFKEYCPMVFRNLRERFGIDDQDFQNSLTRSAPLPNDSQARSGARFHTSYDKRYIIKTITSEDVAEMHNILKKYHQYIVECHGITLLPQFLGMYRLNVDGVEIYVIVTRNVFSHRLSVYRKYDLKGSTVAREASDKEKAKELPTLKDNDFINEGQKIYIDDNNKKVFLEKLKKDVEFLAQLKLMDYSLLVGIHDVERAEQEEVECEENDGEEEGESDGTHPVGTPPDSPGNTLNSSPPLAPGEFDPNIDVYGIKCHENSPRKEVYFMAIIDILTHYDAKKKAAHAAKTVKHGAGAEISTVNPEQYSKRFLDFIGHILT
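Quantitative HTS of the MLSMR library against PI5P4Kalpha with substrate. ATP added last at 5 microM final; room temperature, 60 minutes. Remaining ATP depleted, ADP converted and read as luminescence.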
HP1b binding inh: HP1-beta chromodomain-methylated histone interaction inhibition | P83916 | AlphaScreen HP1-beta / biotin-H3K9me3 peptide binding | Potency, µM (highest dose often 114 µM), actives largely listed as inhibitors | 0.56% of 390,000 active; further: nearly all actives have a fitted effect of over 70% in size
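AlphaScreen: HP1-beta (50 nM) preformed 30 min with biotin-H3(1-18)K9me3 peptide (50 nM) in PBS pH 7.4, 0.01% Tween-20. Compound added for 30 min at RT, then streptavidin donor/nickel chelate acceptor beads (10 ug/mL) for 30 min.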
JMJD2A Tudor inh: inhibitors of human JMJD2A Tudor domain | 4.4% of 390,000 active | AID 504339 | Potency, µM (highest dose often 114 µM), most hits filed as inhibitors | O75164 | AlphaScreen JMJD2A-Tudor / H3K4me3 peptide binding; further: nearly all actives have a fitted effect of over 50% in size
G9a inh: G9a (human) methyltransferase inhibition; G9a H3K9 monomethylation, AlphaScreen, 2 h; 8.8% of 350,000 active; Q96KQ7; Potency, µM (titrated, usually from 102 µM), usual class: inhibitors; AID 504332; further: nearly all actives have a fitted effect of over 75% in size
Target sequence (Q96KQ7 913-1193 limits assumed): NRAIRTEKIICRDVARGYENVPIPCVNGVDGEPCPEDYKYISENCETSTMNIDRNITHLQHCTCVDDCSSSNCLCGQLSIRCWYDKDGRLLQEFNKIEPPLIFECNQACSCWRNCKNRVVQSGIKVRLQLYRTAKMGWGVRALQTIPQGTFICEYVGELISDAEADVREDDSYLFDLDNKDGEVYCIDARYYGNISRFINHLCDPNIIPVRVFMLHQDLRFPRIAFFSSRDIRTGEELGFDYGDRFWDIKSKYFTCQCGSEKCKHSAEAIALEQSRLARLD
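Signal arises when biotinylated H3K9 peptide, once monomethylated, bridges streptavidin donor and antibody-captured acceptor beads. Enzyme at 20 nM was preincubated 15 min with test compounds; peptide 500 nM and SAM 20 uM then reacted for 2 h.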
PLK1 PBD inh: PLK1 (human) polo-box domain binding inhibition | P53350 | Plk1 PBD binding of FITC phosphopeptide, fluorescence polarization | Potency, µM, usual class: inhibitors | 2.8% of 360,000 active | AID 720504; further: series mostly up to about 57 µM; nearly all actives have a fitted effect of over 65% in size
BAZ2B block: inhibitors of human BAZ2B bromodomain | Q9UIF8 | AlphaScreen BAZ2B-H3K14Ac peptide displacement | Potency, µM (series often up to 114 µM), hits mostly inhibitors | 4.4% of 360,000 active | AID 504333; further: nearly all actives have a fitted effect of over 60% in size
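Protein-peptide AlphaScreen: BAZ2B 50 nM, b-H3K14Ac 50 nM, 1x PBS pH 7.4 + 0.01% Tween-20. Preincubation 30 min RT; cpd 30 min RT (top 110 uM); beads 20 min RT, light-protected.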
Hits are given with their value; ! = not confirmed by another sample; [ ] = remark or other dose. The list is not random: actives were taken first. Their share in the collection is about 12%. Unless noted, the call rests on the fitted dose curve; in most records, active means well fitted curve in the direction sought with a large enough effect; inconclusive means small, poorly fitted or top-dose-only effect, or another doubt; inactive means no such curve, though single readings can be large; an effect the other way counts as inactive or inconclusive.

`Cc1ccc(/C=N/Nc2cc(C)nc(N3CCOCC3)n2)cc1` gave PI5P4Ka inh inactive, HP1b binding inh inactive, JMJD2A Tudor inh inconclusive, G9a inh inactive, PLK1 PBD inh inactive and BAZ2B block inactive.
`CCOc1ccc(Br)cc1C1C(C(=O)OC)=C(C)NC2=C1C(=O)c1ccccc12` (centres undefined) gave HP1b binding inh inconclusive, JMJD2A Tudor inh 25µM, G9a inh inconclusive and BAZ2B block 22µM.
Screening Clc1ncc(CN2CCN(c3ccccc3)CC2)s1 returned PI5P4Ka inh inactive, HP1b binding inh inactive, JMJD2A Tudor inh inactive, G9a inh inactive, PLK1 PBD inh inactive and BAZ2B block inactive.
`Cc1cc(C=O)c(C)n1-c1ccc(Cl)c(C(=O)O)c1` gave PI5P4Ka inh -54, HP1b binding inh 40µM, JMJD2A Tudor inh 20µM, G9a inh 13µM, PLK1 PBD inh 11µM and BAZ2B block 25µM.
For COc1ccc(/C=C/c2ccc(=O)n(Cc3ccccc3)n2)cc1 the results were PI5P4Ka inh -51, HP1b binding inh inactive, JMJD2A Tudor inh inconclusive, G9a inh inactive, PLK1 PBD inh 12µM and BAZ2B block inactive.
`CCOC(=O)C1=c2s/c(=C\c3ccncc3)c(=O)n2C(N)=C(C(=O)OC)C1c1ccncc1` (centres undefined) gave PI5P4Ka inh inactive, HP1b binding inh inactive, JMJD2A Tudor inh inactive, G9a inh inactive, PLK1 PBD inh inactive and BAZ2B block inactive.
`CN1CCN(c2ncnc3c2c(-c2ccccc2)cn3-c2ccc(F)cc2)CC1` gave PI5P4Ka inh inactive, HP1b binding inh inactive, JMJD2A Tudor inh inconclusive, G9a inh 44.7µM, PLK1 PBD inh inactive and BAZ2B block inconclusive.
CCOC(=O)CC1=NN(c2ccccc2)C(=O)C1 was read as PI5P4Ka inh inactive, HP1b binding inh inactive, JMJD2A Tudor inh inactive, PLK1 PBD inh inconclusive and BAZ2B block inactive.
`Cc1occc1C(=O)N/N=C/C=C\c1ccccc1[N+](=O)[O-]` gave PI5P4Ka inh inactive, HP1b binding inh inactive, JMJD2A Tudor inh 89µM, G9a inh inconclusive, PLK1 PBD inh inconclusive and BAZ2B block inconclusive.
Screening Cc1ccc2oc(C(=O)Nc3ccc(S(=O)(=O)Nc4ncccn4)cc3)c(C)c2c1 returned PI5P4Ka inh inactive, HP1b binding inh inactive, JMJD2A Tudor inh inactive, G9a inh inactive, PLK1 PBD inh inactive and BAZ2B block inactive.
For CC(=O)Nc1ccc(S(=O)(=O)NCCSc2ccccn2)cc1 the results were PI5P4Ka inh inactive, HP1b binding inh inactive, JMJD2A Tudor inh inconclusive, G9a inh 2.5µM, PLK1 PBD inh inactive and BAZ2B block inactive.
Screening O=c1c(-c2n[nH]c(=S)n2-c2ccccc2)cccn1Cc1cccc(Cl)c1 returned PI5P4Ka inh inactive, HP1b binding inh inactive, JMJD2A Tudor inh 28.2µM, G9a inh 3.55µM, PLK1 PBD inh inactive and BAZ2B block inactive.
Screening Cc1ccc(CSc2c(C)cnc3c2c(=O)n(C)c(=O)n3C)cc1 returned HP1b binding inh inactive, JMJD2A Tudor inh inactive, G9a inh inactive and BAZ2B block inactive.
Screening Cn1c(CN2CCOCC2)nc2cc(NC(=O)COc3ccccc3)ccc21 returned PI5P4Ka inh inactive, HP1b binding inh inactive, JMJD2A Tudor inh 56µM, G9a inh inactive, PLK1 PBD inh 21µM and BAZ2B block inactive.
CN(C)C(=O)CCSC(SCCC(=O)O)c1cccc(/C=C/c2ccc3ccc(Cl)cc3n2)c1 (centres undefined) was read as G9a inh inactive[12.7 µM].
Screening CCOC(=O)c1cccc(NC(=O)CCS(=O)(=O)c2ccc3c(c2)CCN3C(=O)CC)c1 returned HP1b binding inh inactive, JMJD2A Tudor inh 25µM and G9a inh 11µM.
CN(C)CCCNc1ccc(-c2cc(Nc3cccc(Cl)c3)ncn2)cn1 was read as PI5P4Ka inh inactive, HP1b binding inh inactive, JMJD2A Tudor inh inactive, G9a inh inactive[12.7 µM], PLK1 PBD inh inactive and BAZ2B block inactive.
`O=C(NCc1ccccc1)c1ccc(CSc2nc3cccnc3n2Cc2ccccc2F)cc1` gave HP1b binding inh inconclusive, JMJD2A Tudor inh 5.62µM, G9a inh 3.55µM and BAZ2B block 22.4µM.
Screening Cc1cccc(C(=O)NCC(=O)N2CCCC2)c1 returned PI5P4Ka inh inactive, HP1b binding inh inactive, JMJD2A Tudor inh inactive, G9a inh inactive, PLK1 PBD inh inactive and BAZ2B block inactive.
Screening CNC(=S)N(Cc1ccc(OC)cc1)C1CC(=O)N(c2ccc(OC)cc2)C1=O (centres undefined) returned PI5P4Ka inh inactive, HP1b binding inh inconclusive, JMJD2A Tudor inh inactive, G9a inh inactive, PLK1 PBD inh inactive and BAZ2B block inactive.
CCc1nc2cc(NC(=O)C3(C)CCCN(C(C)=O)C3)ccc2o1 (centres undefined) was read as PI5P4Ka inh inactive and PLK1 PBD inh inactive.
CCN(CC)CCNC(=O)c1ccc(NC(=O)c2ccc(Cl)c(S(=O)(=O)Nc3ccccc3OC)c2)cc1 was read as G9a inh 50µM and BAZ2B block inactive.
Screening COc1ccc(C(=O)n2nc(-c3ccco3)nc2SC)cc1OC returned PI5P4Ka inh inactive, HP1b binding inh inactive, JMJD2A Tudor inh inconclusive, G9a inh 20µM, PLK1 PBD inh inconclusive and BAZ2B block inactive.
`O=c1c(-c2c(O)cc(O)c3c(=O)cc(-c4ccc(O)cc4)oc23)c(-c2ccc(O)cc2)oc2cc(O)cc(O)c12` gave PI5P4Ka inh -83, HP1b binding inh inactive, JMJD2A Tudor inh 50µM, G9a inh inconclusive, PLK1 PBD inh inconclusive and BAZ2B block 28µM.
For O=C(CN1C2=NCCCN2c2ccccc21)c1cccs1 the results were PI5P4Ka inh inactive, HP1b binding inh inactive, JMJD2A Tudor inh inactive, G9a inh inactive, PLK1 PBD inh inactive and BAZ2B block inactive.
Screening COCCNC(=O)c1cn(C(C)c2ccccc2F)nn1 (centres undefined) returned PI5P4Ka inh inactive, HP1b binding inh inactive, JMJD2A Tudor inh inactive, G9a inh inactive[12.7 µM], PLK1 PBD inh inactive and BAZ2B block inactive.
Screening Cc1ccc(CN2CCN(/N=C/c3cccs3)CC2)cc1 returned PI5P4Ka inh inactive, HP1b binding inh inconclusive, JMJD2A Tudor inh inactive, G9a inh inconclusive, PLK1 PBD inh inactive and BAZ2B block 45µM.
CC(/C=N/n1cnnc1)=C\c1ccco1 was read as PI5P4Ka inh inactive, HP1b binding inh inactive, JMJD2A Tudor inh inactive, G9a inh inconclusive, PLK1 PBD inh inactive and BAZ2B block inactive.
For COc1ccc2[nH]c3c(N4CCN(Cc5ccc6c(c5)OCO6)CC4)ncnc3c2c1 the results were PI5P4Ka inh inactive, HP1b binding inh inactive, JMJD2A Tudor inh inconclusive, G9a inh 50.1µM, PLK1 PBD inh inactive and BAZ2B block 50.1µM.
COc1ccc(-c2[nH]nc3nc(N4CCN(C(=O)c5ccoc5)CC4)cc(C(F)(F)F)c23)cc1 was read as PI5P4Ka inh inactive and PLK1 PBD inh inactive.
For CCOc1ccc(N2C(=O)CC(N3CCN(c4ccc([N+](=O)[O-])cc4)CC3)C2=O)cc1 (centres undefined) the results were PI5P4Ka inh inactive, HP1b binding inh inactive, JMJD2A Tudor inh inactive, G9a inh 7.9µM, PLK1 PBD inh inactive and BAZ2B block inactive.
For O=[N+]([O-])c1cccc(C(=S)N2CCN(c3ccccc3F)CC2)c1 the results were PI5P4Ka inh inactive, HP1b binding inh inconclusive, JMJD2A Tudor inh inconclusive, G9a inh 20µM, PLK1 PBD inh 9.47µM and BAZ2B block inconclusive.
`CS(=O)(=O)N1CCN(c2nc(-c3ccccc3)cs2)CC1` gave PI5P4Ka inh inactive, HP1b binding inh inactive, JMJD2A Tudor inh inactive, G9a inh inactive, PLK1 PBD inh inactive and BAZ2B block inconclusive.
`O=C(CSCc1ccc(F)cc1)NCc1ccc(F)cc1` gave PI5P4Ka inh inactive, HP1b binding inh inactive, JMJD2A Tudor inh 100µM!, G9a inh inactive, PLK1 PBD inh inactive and BAZ2B block inactive.

Bioassay records: PubChem, National Center for Advancing Translational Sciences (NCATS)
